Screening data: PubChem BioAssay, National Center for Advancing Translational Sciences (NCATS)
Only a selection was taken, and hits are over-represented in it overall.
Shiga inhibitor – blocks Shiga toxin action in Vero cells; inhibition, % at 38.7 µM; 9.2% of 290,000 active; Vero cells, Shiga toxin protein synthesis inhibition reporter; AID 2315; in the data active = inhibition mostly above about 28%, no sharp cut-off; inactive = mostly below about 43%; also: 0% is about no effect
Tb PYK inh – blocks Trypanosoma brucei pyruvate kinase. 0.12% of 410,000 active. TbPYK enzyme, Kinase-Glo Plus ATP luminescence, 45 min. Q57TT1. Potency, µM (doses to about 76.8 µM), inactives show at the top dose activity, negative = inhibition, most hits filed as inhibitors; also: potency is read from the fitted curve at half-maximal effect; % is scaled to controls: 0 for no effect and ±100 for the full control effect; nearly all actives have a fitted effect of over 50% in size
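Glycolytic pyruvate kinase of T. brucei was incubated with substrate, test compound and 130 uM ADP for 45 minutes at room temperature. Luminescent Kinase-Glo Plus signal was measured after 10 minutes.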
LmPK inh – LmPK (Leishmania mexicana) enzyme inhibition; 0.37% of 290,000 active; Q27686; Potency, µM (series often up to 57.5 µM), for the others: at the highest dose activity change, negative = inhibition, usual class: inhibitors; purified LmPK, Kinase-Glo ATP luminescence, 1 h; AID 1721; also: potency is read from the fitted curve at half-maximal effect; % is scaled to controls: 0 for no effect and ±100 for the full control effect
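Screened at intermediate enzyme activity to detect both inhibitors and activators: LmPK at 0.1 nM, with a 0.5 nM enzyme column as activation reference. PEP 0.5 mM, ADP 0.1 mM; ATP detected by luminescence after 1 h.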
Sm TGR inh – inhibitors of Schistosoma mansoni thioredoxin glutathione reductase | purified TGR, DTNB reduction, TNB absorbance 405 nm | 3% of 360,000 active | Potency, µM (top dose mostly 114 µM), inactives show at the highest dose activity change, negative = inhibition, hits mostly inhibitors; also: potency is read from the fitted curve at half-maximal effect; % is scaled to controls: 0 for no effect and ±100 for the full control effect; nearly all actives have a fitted effect of over 60% in size
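TGR 20 nM + NADPH 100 uM (dispensed conc.), cpd preinc 15 min RT; start with NADPH (500 uM addition) then DTNB (15 mM addition). Kinetic TNB absorbance, 405 nm filter. Four-parameter Hill fit across titration.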
Giardia FBPA inh – inhibitors of Giardia lamblia fructose-1,6-bisphosphate aldolase | A8B2U2 | purified Giardia FBPA | Potency, µM (doses to about 59.6 µM), without a hit: at the highest dose activity, negative = inhibition, most hits filed as inhibitors | 0.71% of 290,000 active; also: potency is read from the fitted curve at half-maximal effect; % is scaled to controls: 0 for no effect and ±100 for the full control effect; nearly all actives have a fitted effect of over 55% in size
Target sequence (A8B2U2 whole entry, looked up): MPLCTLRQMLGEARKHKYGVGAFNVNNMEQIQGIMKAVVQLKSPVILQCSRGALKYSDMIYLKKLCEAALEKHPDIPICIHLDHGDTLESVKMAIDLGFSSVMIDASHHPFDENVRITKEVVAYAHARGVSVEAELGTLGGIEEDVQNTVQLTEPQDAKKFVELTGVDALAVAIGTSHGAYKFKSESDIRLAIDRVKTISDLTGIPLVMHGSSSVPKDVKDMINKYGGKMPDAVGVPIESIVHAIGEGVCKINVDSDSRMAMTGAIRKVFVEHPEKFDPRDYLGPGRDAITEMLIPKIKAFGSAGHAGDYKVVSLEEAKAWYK
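Giardia FBPA (40 nM reagent) was preincubated 10 min at RT with compound (up to 57.5 uM final), then substrate plus GAPDH/TPI/NAD/arsenate coupling system with diaphorase/resazurin was added; resorufin fluorescence (525/598 nm) was read after 20 min.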
Cycloheximide cs – counter-screen for Shiga toxin inhibitors: cycloheximide protein synthesis inhibition. cell reporter, cycloheximide protein synthesis inhibition counterscreen. max response, %. 12% of 300,000 active; in the data active = max response mostly above about 13%, no sharp cut-off; inactive = mostly below about 14%; also: read at 38.3 µM for the half of the compounds with a filed dose; 0% is about no effect
* hit, by the source's call; ? = inconclusive; nt = no result given. Unless noted, calls follow the shape of the dose curve; as a rule, active = well fitted curve in the direction sought with a large enough effect; inconclusive = small, poorly fitted or top-dose-only effect, or another doubt; inactive = no such curve, though single readings can be large; an effect the other way counts as inactive or inconclusive.

SMILES	Shiga inhibitor	Tb PYK inh	LmPK inh	Sm TGR inh	Giardia FBPA inh	Cycloheximide cs
O=S(=O)(c1ccccc1)N1c2cc(Cl)ccc2Oc2nc3ccccc3nc21	94*	2%	0%	-5%	-5%	65*
CC(C)Cc1ccc(C(=O)NCCOc2ccccc2)o1	80*	14%	-3%	-3%	16%	29*
Cc1cccc(C)c1OCc1cc(C(=O)NCC2CC2)no1	88	1%	-5%	-10%	nt	10*
Cc1cc(C)c2nc(N3CCCC(C(=O)NCCCN4CCOCC4)C3)sc2c1 (stereo not drawn)	42	-4%	0%	4%	0%	14
COc1cccc(NC(=O)CNC(=O)c2cccs2)c1	61*	0%	-1%	-6%	-6%	26*
CN(/N=C/c1ccc2c(c1)OCO2)c1ccccc1	127*	-18%	-9%	0%	-10%	95*
CC(C)CC(C(=O)NCC1CCN(Cc2ccc(F)cc2)CC1)N1Cc2ccccc2C1=O (stereo not drawn)	nt	6%	nt	0%	nt	nt
COc1ccc(-c2cc(OC(=O)c3ccc(F)cc3)c3c(C)oc(C)c3c(=O)c2)cc1	-6	nt	1%	35µM*	?	-4
COc1ccc(SCCN2CC[C@@H](C)CCC2=O)cc1	nt	-13%	nt	2%	nt	nt
O=C(Nc1ccc2c(c1)OCCO2)C1CCN(S(=O)(=O)c2cccc3nsnc23)CC1	9	0%	5%	-2%	-4%	-1
O=C(CC1SC(=O)N(c2ccccc2)C1=O)Nc1ccc(Br)cc1 (stereo not drawn)	51*	-4%	-6%	3.2µM*	-10%	24*
O=C(Nc1ccccn1)c1ccc(-c2ccccc2)cc1	7	-9%	-5%	10%	-21%	0
Cc1csc(NC(=O)c2ccc(C(=O)Nc3nc(C)cs3)cc2)n1	-6	nt	-25%	-3%	2%	7
CC(=O)Nc1ccc(S(=O)(=O)N2CCN(S(=O)(=O)c3ccccc3)CC2)cc1	-3	0%	1%	-12%	3%	-2
O=C(O)c1ccc(SCc2cnc(Cl)s2)cc1	-12	-12%	-1%	-3%	27%	-2
O=S(=O)(Nc1ccccc1Cl)c1ccc(-c2ccccn2)s1	nt	-1%	nt	nt	nt	nt
COC(=O)c1cccnc1	21	-3%	nt	nt	5%	-5
CCOCCc1nn2c(=O)cc(COC(=O)c3ccco3)nc2s1	nt	1%	nt	-21%	nt	nt
CC(C)CN(C(=O)COc1ccc([N+](=O)[O-])cc1)c1c(N)n(CC(C)C)c(=O)[nH]c1=O	nt	-7%	nt	-5%	nt	nt
O=C(CSc1ncn[nH]1)c1cc2ccccc2o1	43	0%	4%	7%	-14%	20*
COC(=O)CSc1ccc(-c2nc3ccc(C)cc3[nH]2)cn1	13	-7%	3%	-1%	-21%	20*
Nc1ccc(-c2nc3c(Cl)c(N)ccc3[nH]2)cc1	78*	-10%	?	0%	-2%	15
COc1ccc(C(=O)n2nc(C)cc2Nc2ccccc2)cc1	72	-6%	4%	-19%	1%	43*
